Bioassay records: PubChem BioAssay, The Scripps Research Institute Molecular Screening Center
The list is not random: actives were taken first. Their share in the collection is about 2.4%.
CHO-K1 Ca antag = nonselective inhibitor or artifact in parental CHO-K1 cells; ATP-induced calcium, Fluo-8 fluorescence; inhibition, % at 3 µM; 360,000 compounds, 0.6% hits;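 active = inhibition above a per-plate cutoff, the plate's mean sample inhibition plus 3 SD, cut at about 24% in these data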
CHO-K1 Ca ag = nonselective activator or artifact in parental CHO-K1 cells; AID 602248; 360,000 compounds, 0.48% hits; activation, % at 3 µM; Fluo-8 calcium fluorescence; scaled to maximal ATP response, vehicle zero; in the data active = activation above about 15%;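 also: untransfected CHO-K1 host cells lacking M1 receptor as counterscreen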
CHRM1 agonist = activates human CHRM1 receptor; P11229; CHO-K1 hM1, Fluo-8 calcium fluorescence, agonist mode; 0% DMSO, 100% acetylcholine EC100; activation, % at 3 µM; 360,000 compounds, 0.33% hits; AID 588814;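 active = activation above the run's mean compound activation plus 3 SD, cut at about 16% in these data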;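 also: peak over basal fluorescence ratio within a 140 s kinetic read after compound addition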
Target sequence (P11229 whole entry, looked up): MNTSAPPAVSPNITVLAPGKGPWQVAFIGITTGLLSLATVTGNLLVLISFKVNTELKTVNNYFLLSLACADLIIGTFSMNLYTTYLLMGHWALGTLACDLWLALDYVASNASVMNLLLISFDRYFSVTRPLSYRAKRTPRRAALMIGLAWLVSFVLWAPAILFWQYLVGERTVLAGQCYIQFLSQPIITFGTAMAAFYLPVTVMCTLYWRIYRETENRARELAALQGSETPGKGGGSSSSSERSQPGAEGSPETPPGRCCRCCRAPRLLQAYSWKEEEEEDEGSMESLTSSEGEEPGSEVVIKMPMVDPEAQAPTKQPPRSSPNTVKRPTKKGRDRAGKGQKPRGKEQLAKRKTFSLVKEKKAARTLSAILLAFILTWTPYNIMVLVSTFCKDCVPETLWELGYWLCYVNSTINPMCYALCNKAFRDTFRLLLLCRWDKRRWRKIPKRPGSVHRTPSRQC
CHO-K1 Ca PAM = M1 PAM counterscreen hit in parental CHO-K1 cells; 360,000 compounds, 0.02% hits; activation, % at 3 µM; ATP EC20, Fluo-8 calcium fluorescence; 0% at ATP EC20, 100% at ATP max;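 active = activation above the run cutoff, the mean activation of all test compounds plus 3 SD, cut at about 40% in these data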;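 also: peak over basal fluorescence ratio in a 140 s read after ATP addition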
CHRM1 PAM = positive allosteric modulators of human M1 muscarinic receptor | P11229 | CHO-K1 hM1, Fluo-8 calcium fluorescence, ACh EC20; 0% = ACh EC20, 100% = maximal ACh | activation, % at 3 µM | 360,000 compounds, 0.088% hits | AID 588819; in the data active = activation above about 19%, passing the limit was not always enough
M1 antag = blocks human M1 muscarinic receptor. P11229. 360,000 compounds, 1.3% hits. CHO-K1 hM1, Fluo-8 calcium fluorescence, ACh EC80 antagonist. inhibition, % at 3 µM;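 active = percent inhibition above its own plate's cutoff, namely the mean of that plate's compound wells plus 3 SD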;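 also: peak over basal fluorescence ratio during 140 s after agonist addition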
Numbers stand for hits; . = inactive.

SMILES	CHO-K1 Ca antag	CHO-K1 Ca ag	CHRM1 agonist	CHO-K1 Ca PAM	CHRM1 PAM	M1 antag
c1ccc(CNC2CN3CCC2CC3)cc1 (stereo not given)	.	.	.	.	.	59
C[N+]1=C(/C=C/Nc2ccccc2)C(C)(C)c2ccccc21	.	.	.	.	.	.
CCN(CC)c1ccc(CNCCc2ccccc2F)cc1	.	.	.	.	.	56.4
COc1cccc(-n2c(/C=C/c3ccc(O)c(O)c3)nc3ccccc3c2=O)c1	25.2	.	.	.	.	.
CC1=CC2OC3CC4OC(=O)C=CC=CC(=O)OCCC(C)C(O)C(=O)OCC2(CC1)C4(C)C31CO1 (stereo not given)	.	.	.	.	.	36.8
NNC(N)=O	.	.	16.2	.	.	.
CC[N+](C)(CC)CCCOC(=O)C(O)(c1ccccc1)C1CCCCC1 (stereo not given)	.	.	.	.	.	96
O=C1CCCN1CC#CCN1CCCC1	.	.	102.5	.	.	86.7
COC(=O)c1ccc(NC(=O)CSc2nc3ccc(N4C(=O)C5C6C=CC(C6)C5C4=O)cc3s2)cc1 (stereo not given)	.	.	.	.	.	44.5
CC(C)OCCCNC(=O)c1c(N)n(Cc2cccs2)c2nc3ccccc3nc12	25	.	.	.	.	.
CC1(C)CSC(=NCc2ccccc2)N1	.	25.8	.	.	.	.
N=C1c2ccccc2CN1c1ncccn1	.	.	.	.	.	.
Cc1cc(OCC(=O)N2CCC(C(=O)O)(c3ccccc3)CC2)c2c(C)c(C)c(=O)oc2c1	.	.	.	.	.	.
O=C1NC(=S)NC(=O)C1=Cc1ccc(OCC(=O)N2CCCC2)cc1	.	.	.	.	.	.
COc1cccc(C2(O)CCN(Cc3ccncc3)CC2)c1	24.2	.	.	.	.	.
C(=NN1CCCCCC1)c1c[nH]c2ccccc12	.	.	.	.	.	.
C#CC[N+]1(C)[C@@H]2CC[C@H]1CC(OC(=O)C(CO)c1ccccc1)C2 (stereo not given in full)	.	.	.	.	.	99
O=S(=O)(c1cc(Cl)cc(Cl)c1)N1Cc2cc(-c3ccccc3)ccc2-n2nncc2C1	.	.	.	.	.	.
CS(=O)(=O)c1ccc(C2=C(CNC(=O)c3nccs3)[C@H]3CC[C@@H](C2)N3Cc2ccccc2)cc1	.	.	.	.	.	.
COc1ccc(C2(c3cccc(O)c3OC)CCN(C(C)=O)CC2)cc1O	.	.	.	.	.	.
COC(=O)C1=C(c2ccc(OC(F)(F)F)cc2)C[C@@H]2CC[C@H]1N2C(=O)N1CCCCC1	.	.	.	.	.	.
O=c1c2ccccc2nc(/C=C/c2ccc(O)cc2)n1-c1cccc(O)c1	.	.	.	.	.	.
C[N+]1(C)C2CCC1CC(OC(=O)c1ccco1)C2 (stereo not given)	.	.	.	.	.	.
Cc1nn(Cc2ccccc2Cl)c(Cl)c1C(=O)O	.	.	.	.	.	35.7
CCC1(NS(=O)(=O)c2ccc(N)cc2)C(=O)N(C)C(=O)N(C)C1=O	.	.	.	.	.	.
SMILES	CHO-K1 Ca antag	CHO-K1 Ca ag	CHRM1 agonist	CHO-K1 Ca PAM	CHRM1 PAM	M1 antag
CC1CCOC(=O)C=CC=CC(=O)OC2CC3OC4C5OC5(C)C(O)CC4(COC(=O)C1O)C2(C)C31CO1 (stereo not given)	.	.	.	.	.	.
CNC(=O)Oc1cccc(-c2cn3cc(Cl)ccc3n2)c1	.	.	.	.	27	.
COc1ccc(NC(=O)N2C[C@@H]3C[C@@H](C2)c2cccc(=O)n2C3)cc1	.	.	.	.	.	.
COC(=O)C1=C(c2c(C)noc2C)C[C@@H]2CC[C@H]1N2C(=O)N1CCCC1	.	.	.	.	.	.
Cc1cc(C)n(-c2ccc(NN=C(C#N)C#N)cc2)n1	.	21.4	.	.	.	.
C[C@]1(O)CCC2C3CC[C@H]4C[C@@H](OC(=O)CNC(=O)CN)CC[C@]4(C)C3CC[C@@]21C (stereo not given in full)	.	.	.	.	.	.
CN1C2CCC1CC(OC(=O)c1cc(Cl)cc(Cl)c1)C2 (stereo not given)	.	.	.	.	.	47
O=C(c1cc(F)ccc1F)C1CCCN(CCCc2ccccc2)C1 (stereo not given)	.	.	.	.	.	35.6
Clc1ccc2c(c1)C(OC1CN3CCC1CC3)c1ccccc1CS2 (stereo not given)	.	.	.	.	.	99.9
